High-throughput results deposited in PubChem by National Center for Advancing Translational Sciences (NCATS).
Compounds with a hit are over-represented: about 17% of the library has one in this group of screens.
TGFb inhibitor = blocks TGF-b signaling. HepG2 CAGA-GFP TGF-b/SMAD3 reporter, GFP fluorescence, 18 h; TGF-beta stimulated, 500 pg/mL final. 410,000 tested, 1.2% active. AID 588855. Potency, µM (doses to about 46.1 µM), inactives show at the top dose activity, negative = inhibition, actives largely listed as inhibitors; note: % is set by controls: 0 for no effect and ±100 for the full control effect; nearly all actives have a fitted effect of over 65% in size
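Inhibition was scored as loss of TGF-beta-induced (500 pg/mL final, 18 hours, 37 degrees C) GFP in HEPG2 cells carrying a CAGA-GFP reporter, in DMEM with 1% FBS. Well GFP was summed per cell; Activity was normalised to unstimulated and stimulated DMSO wells, then concentration-response fitting.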
HT1080NT lethal = kills 2HG-producing HT-1080-NT fibrosarcoma cells; HT-1080-NT fibrosarcoma viability, CellTiter-Glo ATP luminescence, 48 h; Potency, µM (top dose mostly 46.1 µM), without a hit: top-dose activity, negative = less viability, actives largely listed as cytotoxic; 360,000 tested, 1.6% active; AID 686970;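 note: NT is the 2HG producing partner of a matched IDH1 knockdown line; 0% = DMSO-treated cells and -100% = media-only wells without cells; nearly all actives have a fitted effect of over 55% in size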
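Luminescent CellTiter-Glo readout after 48 hours of compound exposure at 37 degrees C defined viability of HT-1080-NT cells. Activity was normalized to DMSO wells and cell-free media wells; concentration-response curves were fitted and assigned curve classes.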
DT40 TDP1 CPT = growth inhibition of DT40 Tdp1-/-;hTDP1 cells with camptothecin (screen for TDP1 inhibitors). chicken DT40 Tdp1-/-;hTDP1 cells + 20 nM CPT, ATP luminescence, 48 h. Potency, µM (highest dose often 46.2 µM), inactives show top-dose activity change, negative = growth inhibition, actives largely listed as inhibitors. AID 686979. 420,000 tested, 12% active; note: % is set by controls: 0 for no effect and ±100 for the full control effect; nearly all actives have a fitted effect of over 55% in size
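Cell growth measured by CellTiter-Glo luminescence after a minimum 48 h, 37 C compound exposure with 20 nM CPT in Tdp1-knockout DT40 cells stably expressing hTDP1, seeded 400/well; qHTS titration format.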
HT1080 IDH1KD tx = HT-1080 IDH1 knockdown cell toxicity (counter line); HT-1080 IDH1 knockdown viability, ATP luminescence, 48 h; Potency, µM (series often up to 46.1 µM), for inactives: top-dose activity, negative = toxicity, actives largely listed as cytotoxic; 360,000 tested, 2% active; AID 686971;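 note: 0% = DMSO wells and -100% = cell-free medium wells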
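HT-1080-IDH1KD cells (IDH1 knocked down), 750/well in RPMI with 5% FBS, treated with compound 48 h at 37 degrees C. Viability by CellTiter-Glo luminescence, normalised to DMSO and no-cell wells; concentration-response curves classed.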
HepG2 viability = kills HepG2 cells in TGF-b inhibitor counter-screen. HepG2 CAGA-GFP viability, ATP luminescence, 18 h. Potency, µM (highest dose often 46.1 µM), inactives show top-dose activity change, negative = cytotoxicity, actives largely listed as cytotoxic. 410,000 tested, 0.76% active. AID 588856
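CellTiter-Glo luminescence gave cytotoxicity after 18 hours at 37 degrees C. The cells were HepG2 CAGA-GFP in 1% FBS DMEM, stimulated with 500 pg/mL TGF-beta after compound addition. %Activity was normalised to no-cell wells (complete cell-killing) and DMSO (no toxicity), and curves were fitted and classified.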
DT40 TDP1 no CPT = qHTS for Inhibitors of human tyrosyl-DNA phosphodiesterase 1 (TDP1): qHTS in cells in absence of CPT | DT40 Tdp1-/- hTDP1 cells, no CPT, ATP luminescence, 48 h | Potency, µM (top dose mostly 46.2 µM), for the others: top-dose activity change, negative = growth inhibition, actives largely listed as inhibitors | 420,000 tested, 15% active | AID 686978, 2013; note: % is set by controls: 0 for no effect and ±100 for the full control effect; nearly all actives have a fitted effect of over 55% in size
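A cellular qHTS used chicken DT40 cells lacking endogenous Tdp1 but carrying stably transfected human TDP1. Compounds were applied without camptothecin, and cell growth kinetics were judged by ATP-dependent luminescence after ≥48 hr.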
The depositor's hits bear a star; ? = inconclusive; nt = no result shown. Calls come from the whole dose curve; as a rule, active = well fitted curve in the direction sought with a large enough effect; inconclusive = small, poorly fitted or top-dose-only effect, or another doubt; inactive = no such curve, though single readings can be large; an effect the other way counts as inactive or inconclusive. Potency is the fitted concentration of half-maximal effect.

SMILES	TGFb inhibitor	HT1080NT lethal	DT40 TDP1 CPT	HT1080 IDH1KD tx	HepG2 viability	DT40 TDP1 no CPT
Cc1occc1C(=O)Nc1ccc(OCc2ccccc2)cc1	-16%	?	-14%	?	-48%	16µM*
COC(=O)c1ccccc1NC(=O)c1ccc(COc2ccc(C)c(C)c2)o1	?	-1%	?	-1%	3%	13µM*
Cc1cc(C(=O)CSc2nnc(-c3ccc(F)cc3)o2)c(C)n1CC1COc2ccccc2O1 (stereo unspecified)	-2%	-20%	?	?	1%	?
O=C1[C@H](Cc2ccccc2)NC/C=C\C[C@@H](c2ccc(Cl)cc2)N1Cc1ccccc1	?	nt	13µM*	nt	8.9µM*	11µM*
CSc1nc(C)cc(C)c1S(=O)(=O)c1ccccc1C	-1%	-10%	?	-15%	-4%	?
CCOc1ccc2oc(=O)cc(C)c2c1	5%	7%	3%	10%	4%	-17%
Cc1cccc(C(=O)Nc2nc3c(s2)CCCC3)c1	?	nt	?	nt	-12%	18µM*
CC1CC(Nc2ccccc2)c2ccccc2N1C(=O)c1cccnc1 (stereo unspecified)	-35%	?	9.2µM*	?	-33%	4.6µM*
Cc1cc(N/N=C/c2ccccc2O)c2ccccc2n1	?	0%	16µM*	-11%	-39%	16µM*
COc1ccc(NC(=O)O[C@@H](C)[C@@H]2CN3CCc4c([nH]c5ccc(-c6ccc(OC)cc6)cc45)[C@@H]3C[C@@H]2N(C)C(=O)Nc2ccc(OC)cc2)cc1	?	-23%	?	-23%	-41%	13µM*
c1ccc2c(c1)ncc1nncn12	-2%	nt	-6%	nt	2%	-20%
C=C1C(O)[C@@H]2O[C@]3(CC[C@H](/C=C/C(C)[C@@H]4CC(C)=CC5(O[C@H](C[C@@](C)(O)CO)CCC5O)O4)O3)CC[C@H]2O[C@@H]1C(O)CC(C)[C@H]1OC2(CCCCO2)CCC1C (stereo partly specified)	7.9µM*	1.2µM*	1.5µM*	0.82µM*	-16%	3.3µM*
COc1ccc(-c2nn(C)c3sc(C(=O)Nc4cc(OC)c(OC)c(OC)c4)cc23)cc1OC	0%	nt	18µM*	nt	-21%	6.5µM*
Cc1ccc2nc(Cl)c(CN(C(=O)c3cnccn3)C3CCCCC3)cc2c1	-17%	2%	?	0%	-5%	?
COc1ccc(NC(=O)c2ccc(-c3nc(CSc4ccccc4)c(C)o3)cc2)cc1OC	?	nt	?	nt	-84%	-14%
Cc1cc(-c2ccc(C)c(S(=O)(=O)NCCc3ccco3)c2)on1	-22%	-17%	-28%	-9%	-19%	?
CCCn1c(N2CCC(Cc3ccccc3)CC2)nc2c1c(=O)[nH]c(=O)n2C	-14%	?	?	?	-17%	?
CCOc1ccc2ccccc2c1/C=N/NC(=O)CNC(=O)Cc1ccccc1	1%	0%	18µM*	-1%	-14%	1%
CCO[C@@H]1OC(C(=O)N2CCCCCCC2)=C[C@H](c2csc3ccccc23)[C@H]1CCCO	-20%	9%	21µM*	1%	-20%	23µM*
CCOC(=O)Cc1c(C)nc2c(-c3cccc(Br)c3)cnn2c1C	4%	-1%	?	0%	8%	21µM*
CCOC(=O)c1c(-c2ccccc2)nnn1-c1nc(OCC)nc(N2CCCCC2)n1	0%	?	18µM*	?	-57%	?
O=[N+]([O-])c1cc([N+](=O)[O-])c(Oc2ccccc2F)cc1NN1CCCCC1	3%	13%	?	6%	-14%	-25%
O=C(COC(=O)c1cc(-c2cccs2)nc2ccccc12)c1ccccc1	4%	nt	?	nt	-15%	?
COc1ccc(CCN2C(=O)C(Oc3ccccc3C)C2c2ccc3c(c2)OCO3)cc1OC (stereo unspecified)	3%	-13%	13µM*	-17%	-2%	16µM*
O=[N+]([O-])c1cc(S(=O)(=O)Nc2ccccc2)ccc1NCc1ccccc1	?	1%	-23%	-5%	2%	-2%
SMILES	TGFb inhibitor	HT1080NT lethal	DT40 TDP1 CPT	HT1080 IDH1KD tx	HepG2 viability	DT40 TDP1 no CPT
COc1cccc(CN2CCCC(C(=O)c3ccc4c(c3)OCO4)C2)c1OC (stereo unspecified)	-6%	-18%	?	-26%	-23%	?
Cc1cc(NC(=O)Cn2nc(-c3cccs3)ccc2=O)cc(C)c1Br	0%	26%	29µM*	1%	-18%	29µM*
CCOC(=O)C1(CCOc2ccccc2)CCN(Cc2ccc(O)c(OCC)c2)CC1	-7%	?	-41%	?	-34%	?
CC12CCC(C/C1=N/OC(=O)c1cccc([N+](=O)[O-])c1)C2(C)C (stereo unspecified)	-18%	0%	-15%	-2%	-29%	-20%
CCOC(=O)C1(CCOc2ccccc2)CCN(Cc2ccc(OC)c(O)c2)CC1	-10%	11%	16µM*	0%	-37%	?
Cc1ccc(Cl)cc1Nc1nn2c(=O)c3ccc(C(=O)NCc4ccc(F)cc4)cc3nc2s1	-12%	nt	2.1µM*	nt	-10%	4.6µM*
CCOc1ccc(NC(=O)CSc2cn(CCNC(=O)c3ccccc3F)c3ccccc23)cc1	?	nt	?	nt	-26%	?
CN(C)c1ncc2nc(-c3cc(F)cc(F)c3)c(=O)n(CCc3ccccc3)c2n1	nt	nt	-27%	nt	nt	-5%
O=C(c1cccs1)N1CCCc2cc(NS(=O)(=O)c3cc(F)ccc3F)ccc21	-25%	nt	?	nt	-19%	?
Cc1ccc(C)c(N2CCN(CCCNC(=O)Cn3cccc3C(=O)c3ccccc3)CC2)c1	-14%	2%	5.2µM*	8%	-35%	5.2µM*
COC(=O)c1cc(S(=O)(=O)N(Cc2ccccc2)C(C)(C)C)c[nH]1	-4%	?	18µM*	23µM*	-22%	16µM*
CCN(C(=O)CSc1nc(-c2cccs2)nc2ccccc12)C1CCS(=O)(=O)C1 (stereo unspecified)	-7%	-9%	?	-7%	13%	?
C[C@H](CO)N1C[C@H](C)[C@@H](CN(C)S(=O)(=O)c2ccccc2)Oc2ccc(NC(=O)C3CC3)cc2C1=O	7%	-1%	-16%	-3%	-8%	?
